Compound activity (PubChem BioAssay)
KKLEB cytotox – cytotoxicity in KKLEB CF airway cells, primary screen, cytotoxicity control for CF NF-kB inhibitor project, cell-based, uHTS, fluorescence assay plates | KKLEB CF airway cells viability, ATPlite luminescence, overnight; hits give low values; cells stimulated with P. aeruginosa culture filtrate | activity change (cytotoxicity), % at 5 µM | 0.36% of 360,000 active;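 active = corrected activity change at or below -50% at 5 µM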
CF NFkB block – inhibitors of PAF-induced NF-kB signaling, primary screen, cell-based, GFP fluorescence, uHTS; KKLEB NF-kB-GFP reporter, GFP fluorescence overnight; inhibition, % at 5 µM; 0.86% of 360,000 active; AID 588850, 2011;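 active = at least 50% inhibition at 5 µM, scaled per plate between neutral and stimulator controls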;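 also: PAF is a Pseudomonas aeruginosa culture filtrate used as stimulus; plate controls were PAF-stimulated DMSO wells for no effect and unstimulated DMSO wells for full effect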
Peg3 promoter – Peg3 promoter-driven luciferase inhibitors, primary screen, cell-based, HeLa, luciferase luminescence | 1.7% of 360,000 active | AID 588405, 2011 | inhibition, % at 20 µM | HeLa PEG-Prom luciferase reporter, overnight;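 active = inhibition of at least 50% at 20 µM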
MITF TRPM1 inh – inhibitors of MITF-dependent TRPM1 promoter reporter, primary screen, cell-based, SK-MEL-5, single point, luciferase; SK-MEL-5 TRPM1 promoter luciferase, 24 h; inhibition, % at 12.5 µM; 0.83% of 330,000 active; AID 488899, 2010;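 active = mean inhibition across replicates of 60% or more, whatever share of single replicates reaches that level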
Shn3 3UTR inh – reduction of Shn3 3'UTR firefly luciferase signal, primary screen, Schnurri-3 inhibitor project, cell-based, Clone20 osteoblasts, set 2 | inhibition, % at 12.5 µM | Clone20 osteoblast Shn3 3'UTR firefly luciferase, 24 h | AID 588674, 2011 | 0.52% of 360,000 active;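 active = mean inhibition of at least 75% with every replicate also reaching 75%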;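 also: 0% = median of neutral control wells and 100% = pilot-screen positive control compound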
HIF-2a inh – HIF-2a reporter inhibitors, primary screen, luminescence, 786-0 RCC cells; 0.72% of 360,000 active; inhibition, % at 18.8 µM; 786-0 RCC cells HIF-2a reporter, luciferase luminescence, overnight;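 active = inhibition of the luminescence signal of 40% or more relative to plate controls, in a single-dose primary screen at 18.75 µM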
Numbers without * were called inactive; x = no result given. An excerpt weighted towards active compounds, which were near 2.8% of everything screened.

SMILES	KKLEB cytotox	CF NFkB block	Peg3 promoter	MITF TRPM1 inh	Shn3 3UTR inh	HIF-2a inh
COc1ccc(S(=O)(=O)Cc2ccc(C(=O)NCc3ccccc3)o2)cc1	6	-11	-4	7	11	2
CC(=O)Nc1cc2ccccc2oc1=O	-2	8	1	6	17	-7
Cc1ccc(C(=O)Nc2nc(C(N)Cc3ccc(C(F)(F)F)cc3)cs2)cc1 (configuration not stated)	-8	12	96*	x	16	9
CCOc1ccc(NC(=O)N(O)C2(C#N)CCCCC2)cc1	7	-7	96*	-3	1	6
COCCNC(=O)c1cccc(Nc2nc(-c3ccccc3)c3cc(Cl)ccc3n2)c1	-5	5	53*	20	0	2
COCCn1c(-c2ccc(OC)cc2)cnc1SCC(=O)Nc1ccc(OC)cc1OC	6	-5	64*	-1	19	11
COc1ccc(N(C)C(=O)c2cc3c(Cl)nc4ccccc4c3s2)cc1	-6	-3	17	12	3	4
COc1cccc(CN(CC(=O)NC2CCCC2)C(=O)CCC(=O)Nc2cc(C)on2)c1	6	-2	-4	-1	-10	11
COC(=O)c1cc(S(=O)(=O)N2CCC(c3cc(OC)ccc3OC)C2)c[nH]1 (configuration not stated)	-2	3	11	15	79	14
CC1CCCN(C(=O)COC(=O)c2cccc(NS(=O)(=O)c3ccccc3)c2)C1 (configuration not stated)	-6	-13	-7	-3	-6	-6
C=CC[n+]1c(-c2ccc(Cl)cc2Cl)csc1Nc1ccc(NC(C)=O)cc1	9	-9	40	10	60	95*
N=c1c2c(ncn1Cc1ccco1)Oc1ccc3ccccc3c1C2c1ccccc1 (configuration not stated)	-23	17	57*	20	31	13
Cc1ccc2[nH]c3c(c2c1)CCCC3NCCO (configuration not stated)	3	-5	52*	-6	-3	13
COc1cc(/C=N/NC(=O)c2ccccc2O)ccc1OC(=O)CC1SC(=O)NC1=O (configuration not stated)	-1	14	-23	-21	-15	-40
COc1ccc(CCN2C(=O)c3cccc4c(C(=O)N5CCCCC5)ccc(c34)C2=O)cc1OC	2	-12	89*	49	48	10
COc1ccc(CNC(=O)C(c2ccc(C)cc2)N(Cc2cccs2)C(=O)c2ccc3c(c2)OCCO3)cc1 (configuration not stated)	-94*	100*	63*	5	89*	-67
CC(C)CCC(C(=O)O)C(C)CC(=O)Nc1ccn(-c2ccccc2)n1 (configuration not stated)	-2	-6	9	-11	7	2
CC(C)C[C@H]1CNC(=S)N1CC1CCCN1C[C@H](CC(C)C)N1C[C@H](Cc2ccc(O)cc2)N(CC2CCCCC2)C1=S (some centres not stated)	8	36	78*	13	-1	-5
COc1ccc2c(c1)c1nc3ccccc3nc1n2CC(=O)OC(C)C	-56*	23	55*	13	-12	-2
COc1ccc(OC)c(C(C(=O)NC2CCCCC2)N(Cc2ccco2)C(=O)c2ccccn2)c1 (configuration not stated)	1	-5	6	5	-2	16
CCN(CC)CCCNc1ccc2ncn3c4ccc(O)cc4c(=O)c1c23	-11	-24	23	52	21	34
COc1cc2nc(CN(C)Cc3ccc(Cl)cc3)[nH]c(=O)c2cc1OC	-2	11	16	10	-4	28
Cn1c(CNC(=O)c2ccc(Cl)cc2)nnc1SCC(=O)N1CCOCC1	16	-29	-8	-8	1	5
COc1ccc(/C=N/NC(=O)c2nc(-c3ccccc3)n(-c3ccccc3)n2)c(O)c1	10	-23	31	57	91*	1
CC1=CN2C(=N)/C(=C/c3ccc([N+](=O)[O-])o3)C(=O)N=C2S1	-49	51*	107*	89*	94*	67*
N/C(Cc1ccc([N+](=O)[O-])cc1)=N\OC(=O)c1ccc2ccccc2c1	-8	16	81*	13	-2	-66
